Test results reported in PubChem BioAssay (Tox21).
Records with an inconclusive call do not appear. Activity calls are given as the source filed them. Unless noted, calls come from the whole dose curve; as a rule, active = well fitted curve in the direction sought with a large enough effect in the repeat runs; inconclusive = weak or mixed curves; inactive = no such curve, though single readings can be large; an effect the other way counts as inactive or inconclusive.

Tests used:
[1] = qHTS assay to identify small molecule antagonists of the estrogen related receptor (ERR) signaling pathway from Tox21 library - cell viability counter screen (AID 1224834); note: nearly all actives have a fitted effect of over 30% in size
Outline: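 Cytotoxicity of test substances is gauged in the same ERR cells used for the antagonist screen, after 17.5 h of compound treatment at 37 C, by CellTiter-Fluor fluorescence measured after 30 min.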

[2] = molecular target: Luciferin 4-monooxygenase (Photinus pyralis) (UniProt P08659); assay: qHTS assay to identify small molecule inhibitors of firefly luciferase (AID 1224835); note: nearly all actives have a fitted effect of over 25% in size
Sequence of Luciferin 4-monooxygenase (Photinus pyralis) (P08659 whole entry, looked up): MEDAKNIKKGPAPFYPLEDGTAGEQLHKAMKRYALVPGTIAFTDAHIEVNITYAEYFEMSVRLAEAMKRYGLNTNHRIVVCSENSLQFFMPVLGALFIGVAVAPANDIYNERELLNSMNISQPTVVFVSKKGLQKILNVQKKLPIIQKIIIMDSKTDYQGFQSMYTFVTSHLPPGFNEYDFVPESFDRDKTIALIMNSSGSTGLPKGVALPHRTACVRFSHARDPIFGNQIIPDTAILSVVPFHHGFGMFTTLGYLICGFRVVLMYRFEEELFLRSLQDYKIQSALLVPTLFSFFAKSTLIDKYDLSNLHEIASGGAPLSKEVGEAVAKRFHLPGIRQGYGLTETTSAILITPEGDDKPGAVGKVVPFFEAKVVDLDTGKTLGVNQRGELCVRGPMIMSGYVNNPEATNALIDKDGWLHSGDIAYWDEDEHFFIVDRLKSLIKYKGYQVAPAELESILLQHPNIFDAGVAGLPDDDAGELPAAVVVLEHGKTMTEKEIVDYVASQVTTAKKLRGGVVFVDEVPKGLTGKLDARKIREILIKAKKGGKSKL
Outline: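 Quantitative HTS format; KM concentrations of both substrates. Purified P. pyralis FLuc activity quantified from luminescence images.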

[3] = qHTS assay to identify small molecule agonists of the constitutive androstane receptor (CAR) signaling pathway - cell viability counter screen (AID 1224836); note: nearly all actives have a fitted effect of over 45% in size
Outline: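 Viability read-out: CellTiter-Fluor fluorescence after 23 h compound exposure at 37 C/5% CO2 in double-stable HepG2-CYP2B6-hCAR cells, with PK11195 present at 0.75 uM final; compounds tested in 15-point titration.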

[4] = qHTS assay to identify small molecule antagonists of the constitutive androstane receptor (CAR) signaling pathway - cell viability counter screen (AID 1224837); note: nearly all actives have a fitted effect of over 45% in size
Outline: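 Multiplexed cytotoxicity read-out for the CAR antagonist screen: double-stable HepG2-CYP2B6-hCAR cells co-treated with 50 nM CITCO (final) and compound over 15 concentrations, incubated 23 hr, then assessed by CellTiter-Fluor fluorescence.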

[5] = molecular target: Nuclear receptor subfamily 1 group I member 3 (Homo sapiens) (UniProt Q14994); assay: qHTS assay to identify small molecule antagonists of the constitutive androstane receptor (CAR) signaling pathway (AID 1224838); note: nearly all actives have a fitted effect of over 40% in size
Sequence of Nuclear receptor subfamily 1 group I member 3 (Homo sapiens) (Q14994 whole entry, looked up): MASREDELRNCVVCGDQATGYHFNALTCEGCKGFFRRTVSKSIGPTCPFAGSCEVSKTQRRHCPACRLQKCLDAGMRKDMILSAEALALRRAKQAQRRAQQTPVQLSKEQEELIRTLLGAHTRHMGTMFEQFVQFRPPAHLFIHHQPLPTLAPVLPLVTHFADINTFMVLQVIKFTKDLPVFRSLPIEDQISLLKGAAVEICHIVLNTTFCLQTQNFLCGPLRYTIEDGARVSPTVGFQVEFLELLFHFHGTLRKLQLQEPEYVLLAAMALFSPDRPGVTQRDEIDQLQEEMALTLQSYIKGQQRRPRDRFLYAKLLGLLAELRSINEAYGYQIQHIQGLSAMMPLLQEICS
Outline: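 Compounds were titrated across 15 concentrations onto HepG2 cells double-stably expressing hCAR and a CYP2B6-2.2kb reporter, together with 50 nM CITCO (final). After 24 h at 37 C, luciferase activity was measured by luminescence.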

[6] = molecular target: Nuclear receptor subfamily 1 group I member 3 (Homo sapiens) (UniProt Q14994); assay: qHTS assay to identify small molecule agonists of the constitutive androstane receptor (CAR) signaling pathway (AID 1224839);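 note: HepG2 cells stably carrying human CAR and a CYP2B6 luciferase reporter; nearly all actives have a fitted effect of over 15% in size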
Outline: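 Luminescence read-out (ONE-Glo, 30 min, room temperature) from double-stable HepG2-CYP2B6-hCAR cells exposed 24 h to 15-point compound series in presence of 0.75 uM PK11195 final.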

[7] = qHTS assay to identify small molecule antagonists of the estrogen related receptor signaling pathway with the pleiotropic PPARgamma coactivator (PGC) from Tox21 10K library - cell viability counter screen (AID 1224840; active = well fitted cell-killing curve with a large enough effect in the repeat runs, not every such curve was filed as active; note: nearly all actives have a fitted effect of over 40% in size)
Outline: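 Step one, plate 2,000 PGC/ERR cells per well; step two, incubate 6 h at 37 C/5% CO2; step three, pin-transfer compounds; step four, incubate 17.5 h; step five, add CellTiter-Fluor and read fluorescence after 30 min.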

[8] = qHTS assay to identify small molecule antagonists of the estrogen related receptor signaling pathway with the pleiotropic PPARgamma coactivator (PGC) from Tox21 10K library (AID 1224841; call rule not given here; note: actives are mostly falling curves and most rising ones were filed inactive; nearly all actives have a fitted effect of over 50% in size)
Outline: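 Antagonism in this quantitative HTS is taken from loss of luciferase signal in PGC/ERR cells. Cells (2,000/well) are treated with compounds in DMSO after a 6 h settling period and read by One-Glo luminescence after 18 h.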

[9] = qHTS assay to identify small molecule agonists of the estrogen related receptor signaling pathway with the pleiotropic PPARgamma coactivator (PGC) from Tox21 10K library (AID 1224842); note: nearly all actives have a fitted effect of over 15% in size
Outline: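 PGC/ERR reporter cells (NTP line) were seeded 2,000 per well, rested 6 h at 37 C/5% CO2, then pin-dosed with compounds in DMSO for 18 h at 37 C; luciferase read by One-Glo luminescence after 30 min at room temperature.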

[10] = molecular target: Thyrotropin receptor (Homo sapiens) (UniProt P16473); assay: qHTS assay to identify small molecule agonists of the thyroid stimulating hormone receptor (TSHR) signaling pathway (AID 1224843; calls by dose curve; note: nearly all actives have a fitted effect of over 45% in size)
Sequence of Thyrotropin receptor (Homo sapiens) (P16473 whole entry, looked up): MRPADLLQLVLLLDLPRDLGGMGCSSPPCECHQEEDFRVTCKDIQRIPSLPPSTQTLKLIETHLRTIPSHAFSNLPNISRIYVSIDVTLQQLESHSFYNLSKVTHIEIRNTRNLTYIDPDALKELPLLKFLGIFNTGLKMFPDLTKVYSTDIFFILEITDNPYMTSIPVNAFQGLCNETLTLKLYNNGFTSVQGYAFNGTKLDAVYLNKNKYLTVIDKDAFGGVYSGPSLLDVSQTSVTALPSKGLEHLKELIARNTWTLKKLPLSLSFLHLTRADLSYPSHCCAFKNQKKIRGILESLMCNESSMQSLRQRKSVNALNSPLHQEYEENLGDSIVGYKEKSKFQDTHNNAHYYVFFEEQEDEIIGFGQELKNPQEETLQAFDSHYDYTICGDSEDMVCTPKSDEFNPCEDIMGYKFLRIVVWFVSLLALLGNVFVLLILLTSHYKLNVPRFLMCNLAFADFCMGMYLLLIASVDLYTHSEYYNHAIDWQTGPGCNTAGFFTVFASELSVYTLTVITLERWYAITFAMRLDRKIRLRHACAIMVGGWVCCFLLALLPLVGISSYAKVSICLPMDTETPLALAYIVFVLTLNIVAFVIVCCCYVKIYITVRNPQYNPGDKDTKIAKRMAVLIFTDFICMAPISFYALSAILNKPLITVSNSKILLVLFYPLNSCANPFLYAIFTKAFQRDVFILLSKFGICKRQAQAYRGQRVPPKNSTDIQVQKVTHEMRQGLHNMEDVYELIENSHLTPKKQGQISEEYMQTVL
Outline: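 Cell line HEK293 with TSHR; density 800/well. Exposure 30 min RT. Readout HTRF cAMP (cAMP-d2/anti-cAMP-cryptate), 1 h RT before reading.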

[11] = qHTS assay to identify small molecule agonists of the hypoxia (HIF-1) signaling pathway - cell viability counter screen (AID 1224844; calls by dose curve; note: nearly all actives have a fitted effect of over 50% in size)
Outline: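 Tox21 10K compounds were added to HRE-bla ME-180 cells (0.5% dialyzed FBS) and incubated 17 hrs at 37C; ATP-based CellTiter-Glo luminescence then reported cell viability in the same wells.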

[12] = qHTS assay to identify small molecule agonists of H2AX (AID 1224845; active = well fitted activation curve with a large enough effect in the signal ratio in the repeat runs, not every such curve was filed as active; the % refers to the signal ratio)
Outline: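 Wild-type CHO-K1 cells plated overnight, then exposed 3 hr at 37C to compounds at 15 concentrations (0.76% DMSO). Lysed, then HTRF anti-pH2AX(S139)-cryptate/anti-H2AX-d2 detection after 24 hr at room temperature; emissions 665 and 620 nm.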

[13] = qHTS assay to identify small molecule agonists of the hypoxia (HIF-1) signaling pathway (AID 1224846; active = well fitted activation curve with a large enough effect in the signal ratio in the repeat runs, not every such curve was filed as active; the % refers to the signal ratio)
Outline: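 Steps: seed ME-180 HRE-bla cells (2,000/well, 0.5% dialyzed FBS); incubate 5 hrs at 37C; pin-transfer compounds or DMSO; incubate 17 hrs; add LiveBLAzer B/G substrate CCF4-AM; measure reporter activation by FRET.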

[14] = qHTS assay to identify small molecule agonists of H2AX - cell viability counter screen (AID 1224847; calls by dose curve; note: top concentration of the series differs between compounds; nearly all actives have a fitted effect of over 30% in size)
Outline: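 CHO-K1 wt, 1000 cells/well, o/n 37C; cpds 15 conc, 3 h 37C, 0.76% DMSO; CellTiter-Glo, 30 min RT, luminescence.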

[15] = qHTS assay to identify small molecule antagonists of the estrogen related receptor (ERR) signaling pathway from Tox21 library (AID 1224848); note: nearly all actives have a fitted effect of over 50% in size
Outline: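 Screening used an ERR reporter line supplied by NTP, exposed for 18 h at 37 C to library compounds delivered in DMSO. Signal was luciferase luminescence developed with ONE-Glo at room temperature for 30 min.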

[16] = qHTS assay to identify small molecule agonists of the estrogen related receptor (ERR) signaling pathway from Tox21 library (AID 1224849; calls by dose curve; note: nearly all actives have a fitted effect of over 15% in size); conditions: ERR reporter cell line, ONE-Glo luciferase, 18 h; at 92.4 µM (top of the series) unless noted
Outline: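 Agonist signal is luciferase luminescence from an ERR reporter cell line treated 18 h at 37 C with DMSO-dissolved compounds, read 30 min after ONE-Glo addition at room temperature.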

[17] = qHTS RealTime-Glo MT Cell Viability Assay in HepG2 cells - 24 hour (AID 1224867); note: nearly all actives have a fitted effect of over 50% in size
Outline: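 Tox21 10K library screened in qHTS format on HepG2 cells carrying RealTime-Glo reagents. Compounds were added after a 5 h preincubation, and the luminescent signal from continuous culture was measured repeatedly during 40 h treatment.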

[18] = qHTS RealTime-Glo MT Cell Viability Assay in HEK293 cells - 32 hour (AID 1224868)
Outline: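 Luminescence generated by NanoLuc from substrate produced by living HEK293 cells served as the viability signal. Each value reflects the reading at its stated time point during continuous 40 h compound exposure at 37 C.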

[19] = A CellTox Green Cytotoxicity Assay to monitor cytotoxicity in HEK293 cells - 0 hour (AID 1224869); note: nearly all actives have a fitted effect of over 50% in size
Outline: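 Cytotoxicity was tracked continuously in HEK293 cells by a DNA-binding dye excluded from viable cells. Compounds were transferred in DMSO 5 h after seeding; fluorescence was recorded at intervals up to 40 h.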

[20] = qHTS RealTime-Glo MT Cell Viability Assay in HepG2 cells - 40 hour (AID 1224870); note: nearly all actives have a fitted effect of over 50% in size
Outline: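 HepG2 cells mixed with RealTime-Glo MT reagents (NanoLuc plus cell-permeant prosubstrate) were seeded at 600 cells/well, incubated 5 h at 37 C/5% CO2, then pinned with compounds in DMSO; nonlytic luminescence tracked viability during 40 h treatment.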
% is set by controls: 0 for no effect and ±100 for the full control effect.

COC(=O)/C=C(/C)N
inactive: Potency [1] | Potency [2] | Potency [3] | Potency [4] | Potency [5] | Potency [6] | Potency [7] | Potency [8] | Potency [9] | Potency [10] | Potency [11] | Potency [12] | outcome [13] | Potency [14] | Potency [15] | activity change, positive = activation [16] 7.53% [at 42.5 µM] | Potency [17] | Potency [18] | Potency [19] | Potency [20]

CNCCC(Oc1ccccc1OC)c1ccccc1 (configuration not stated)
inactive: Potency [1] | Potency [2] | Potency [3] | Potency [4] | Potency [5] | Potency [6] | Potency [7] | Potency [9] | Potency [10] | Potency [11] | Potency [12] | Potency [14] | Potency [15] | activity change, positive = activation [16] -5.63% [at 42.5 µM] | Potency [17] | Potency [18] | Potency [19]

OCCN(CCO)CCN(CCO)CCO
inactive: Potency [1] | Potency [2] | Potency [3] | Potency [4] | Potency [5] | Potency [6] | Potency [7] | Potency [8] | Potency [9] | Potency [10] | Potency [11] | Potency [12] | outcome [13] | Potency [14] | Potency [15] | activity change, positive = activation [16] -1.05% | Potency [17] | Potency [18] | Potency [19] | Potency [20]

CC(C)CCCCCCc1ccc(OCCOCCO)cc1
inactive: Potency [1] | Potency [2] | Potency [3] | Potency [4] | Potency [5] | Potency [6] | Potency [7] | Potency [8] | Potency [9] | Potency [10] | Potency [11] | Potency [12] | outcome [13] | Potency [14] | Potency [15] | activity change, positive = activation [16] -10.7% | Potency [18] | Potency [19] | Potency [20]

O=C1CCCc2ccccc21
inactive: Potency [1] | Potency [2] | Potency [3] | Potency [4] | Potency [5] | Potency [6] | Potency [7] | Potency [8] | Potency [9] | Potency [11] | Potency [12] | outcome [13] | Potency [14] | Potency [15] | activity change, positive = activation [16] 6.42% | Potency [18] | Potency [19] | Potency [20]

COc1ccccc1OCC(O)COC(N)=O (configuration not stated)
inactive: Potency [1] | Potency [2] | Potency [3] | Potency [4] | Potency [5] | Potency [6] | Potency [7] | Potency [8] | Potency [9] | Potency [11] | Potency [12] | Potency [14] | Potency [15] | activity change, positive = activation [16] 6.93% [at 42.5 µM] | Potency [17] | Potency [18] | Potency [19] | Potency [20]
